ALDH1A1 block: inhibitors of human aldehyde dehydrogenase 1A1 | Purified ALDH1A1, NADH fluorescence, propionaldehyde substrate | Potency, µM (top dose mostly 75.3 µM), for inactives: at the top dose activity, negative = inhibition, usual class: inhibitors | hit rate 7.3% among 220,000 | AID 1030;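 also: potency is read from the fitted curve at half-maximal effect; plate controls were no enzyme wells and a reference inhibitor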
Target sequence (P00352 whole entry, looked up): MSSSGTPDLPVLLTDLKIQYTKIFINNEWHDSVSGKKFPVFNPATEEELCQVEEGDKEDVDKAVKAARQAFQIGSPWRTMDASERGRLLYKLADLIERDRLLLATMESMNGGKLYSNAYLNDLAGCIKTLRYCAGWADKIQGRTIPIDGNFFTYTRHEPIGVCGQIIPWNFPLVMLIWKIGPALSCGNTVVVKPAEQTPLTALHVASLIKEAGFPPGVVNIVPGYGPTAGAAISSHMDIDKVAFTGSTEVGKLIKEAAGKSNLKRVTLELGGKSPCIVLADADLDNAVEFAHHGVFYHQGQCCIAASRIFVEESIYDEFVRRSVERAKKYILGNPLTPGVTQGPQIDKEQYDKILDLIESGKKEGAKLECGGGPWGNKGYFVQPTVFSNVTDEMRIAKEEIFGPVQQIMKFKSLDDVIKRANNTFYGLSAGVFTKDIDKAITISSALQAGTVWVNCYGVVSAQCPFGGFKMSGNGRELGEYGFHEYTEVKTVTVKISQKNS
PNC inhibitor: blocks assembly of the perinucleolar compartment; PC3M PTB-GFP, PNC prevalence imaging, 16 h; stronger effect = lower value; hit rate 3.1% among 140,000; activity change (PNC), negative = inhibition, % at 10 µM; AID 2417;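 active = readout at or below -70, meaning at least 70% loss of cells showing the perinucleolar compartment, a nuclear body marking cancer cells; inconclusive = readout between -30 and a set limit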;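 also: plate controls were DMSO wells for no effect and camptothecin positive control wells for full effect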
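Compounds are pinned in duplicate onto adhered PC3M cells stably expressing GFP-tagged PTB and incubated 16 h at 37 C. Cells are then fixed, nuclei stained with Hoechst, and PNC-positive cells counted.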
HPGD inh: inhibitors of human 15-hydroxyprostaglandin dehydrogenase (HPGD); hit rate 4.3% among 150,000; Potency, µM, for the others: at the highest dose activity change, negative = inhibition, actives largely listed as inhibitors; purified HPGD, NADH fluorescence kinetic, PGE2 substrate; P15428; also: potency is read from the fitted curve at half-maximal effect
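20 nM HPGD preincubated 15 min at room temperature with compound in 50 mM Tris-HCl pH 8, 0.01% Tween 20. Started with 1 mM NAD+ and 30 uM prostaglandin E2; NADH fluorescence (360/450 nm) read 5 times over 30-s intervals, last minus first.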
Active calls of the source: *; ? = inconclusive; nt = no result given; [ ] = another dose, or the depositor's remark. This is a sample that favours compounds with a hit; in the whole collection about 11% have one here. Unless noted, calls follow the shape of the dose curve; as a rule, active = well fitted inhibition curve with a large enough effect (not every such curve was filed as active); inconclusive = small, poorly fitted or top-dose-only effect, or another doubt; inactive = no such curve, though single readings can be large or run the other way. Unless noted, % is scaled to controls: 0 for no effect and ±100 for the full control effect.

SMILES	ALDH1A1 block	PNC inhibitor	HPGD inh
Cc1cc(C)nc(SCc2ccc(C(=O)NN=C3C4CC5CC(C4)CC3C5)cc2)n1	3.5µM*	-25	-10%
COc1ccc(C(=O)OCC(=O)c2ccccc2)cc1S(=O)(=O)N1CCOCC1	-7%	-13	-4%
O=C(/C=C\c1ccc(O)c(O)c1)O[C@@H](Cc1ccc(O)c(O)c1)C(=O)O	-1%	nt	28µM*
CCOc1ccc(CN(C(=O)c2ccco2)C2CCS(=O)(=O)C2)cc1 (centres undefined)	0%	35	0%
CCn1nc(C(=O)Nc2nc3ccccc3[nH]2)c2ccccc2c1=O	-10%	-89*	-10%
CCN(CC)S(=O)(=O)c1ccc2oc(C(=O)N3CCCCCC3)c(C)c2c1	13µM*	25	7.1µM*
CCOC(=O)c1ccc(Oc2c(C)oc3cc(OS(C)(=O)=O)ccc3c2=O)cc1	11%	?	?
Cc1ccc(S(=O)(=O)c2ccc(Cl)cc2)cc1S(=O)(=O)N1CCN(C)CC1	-9%	8	-10%
O=c1nc2s/c(=C\c3ccco3)c(=O)n2nc1Cc1ccc(F)cc1	-14%	9	-29%
Cc1ccc(S(=O)(=O)Cc2sc3ccccc3[n+]2C)cc1	?	26	22µM*
CCC(C)/C(C)=N/NC(=O)c1ccccc1OCCOc1ccccc1 (centres undefined)	-10%	nt	nt
O=C(CCc1nnc(C2(c3ccc(Cl)cc3)CCC2)o1)NCCCn1cccn1	-4%	nt	nt
O=C(NC12CC3CC(CC(C3)C1)C2)c1cncc(O)c1	-5%	?	-11%
CC(C)(C)c1[nH]nc2c1C(C1C=CCCC1)C(C#N)=C(N)O2 (centres undefined)	?	11	-4%
CCSc1ncnc2c1sc1nc3c(cc12)COC(C)(C)C3	0.79µM*	-29	-15%
Cc1cc(OCC(=O)Nc2ccncc2)ccc1Br	-2%	?	nt
Cc1cc(C)n2cc(CSc3nnnn3-c3ccccc3)nc2n1	?	-26	?
C/C(Cn1nnc([N+](=O)[O-])n1)=N\NC(=O)c1ccccc1O	8%	nt	nt
Cc1ccc2c(n1)sc1c(-c3ccc(Br)cc3)c(C#N)c(N)nc12	?	7	?
Cc1ccc(-n2ncc3c2ncn2c(-c4ccncc4)nnc32)cc1	7%	-91*	-4%
CC(C)N1C(=S)SC2CS(=O)(=O)C=C21 (centres undefined)	2%	6	-6%
N#Cc1cccc(NC(=O)N2CC[C@@]3(CCCN(C(=O)c4cccc(F)c4)C3)C2)c1	-4%	nt	-8%
CC(/C=C/c1ccccc1)=N\NC(=O)Cn1nc(C)cc1C	-8%	10	-14%
O=[N+]([O-])c1cccc2cn[nH]c12	-5%	17	-7%
COc1ccc(Cn2c(-c3ccc(OC)cc3)nc3ccccc32)cc1	?	-100*	-24%
SMILES	ALDH1A1 block	PNC inhibitor	HPGD inh
CN1C(=O)/C(=C2\SC(=S)N(CC3CCCO3)C2=O)c2ccccc21 (centres undefined)	?	-27	-3%
S=C(Nc1ccc(Cl)cc1)N1CCCC1	4%	37	2%
O=C(NCc1ccc(F)cc1)c1ccc(N2CCc3ccccc32)c([N+](=O)[O-])c1	?	-4	-21%
O=C(NC1CCCCC1)c1cccnc1C(=O)O	?	11	-21%
COc1ccccc1N(CC(=O)Nc1ccc2c(c1)OCO2)S(=O)(=O)c1ccccc1	-6%	2	-26%
C/C(N)=C(/C#N)C(=O)CSc1nnc(Nc2cccc(C)c2C)s1	?	-3	28µM*
C=CCn1c(N)c(C(=O)Nc2ccc(C)cc2)sc1=S	10%	38	-4%
CCOc1ccccc1-n1c(SCC(N)=O)nc2ccccc2c1=O	9%	-106*	-5%
COc1ccc(S(=O)(=O)NC2CCCCC2)cc1-n1cnnn1	1.6µM*	nt	nt
O=C(CSc1nnnn1C1CCCCC1)NNC(=O)c1ccco1	4.7µM*	nt	nt
CCOc1ccc(/C(O)=C2/C(=O)C(=O)N(CC3CCCO3)C2c2cccs2)cc1 (centres undefined)	14%	-14	-4%
CCOC(=O)c1c(NC(=O)CC2Nc3ccccc3NC2=O)sc(C)c1C (centres undefined)	9%	49	-7%
C=CCNC(=S)Nc1sc2c(c1C(=O)OCC)CC(C(C)C)OC2 (centres undefined)	11µM*	32	-29%
C/C=C/C=C/C(=O)Nc1nccs1	-8%	-116*	-21%
COc1ccc(CNC(=O)Nc2ccc3c(c2)N(C)C(=O)CS3)cc1	-7%	nt	nt
Cc1ccc(C2(CC(=O)N3CCCC3)CCOC(C(C)C)C2)cc1 (centres undefined)	?	-23	-13%
C=CCn1c(-c2ccco2)n[nH]c1=S	?	12	-25%
O=S(=O)(NCCn1ccc2ccccc21)c1ccccc1	?	10	-7%
COC(=O)CSc1nc2ccc(NC(=O)CSc3nnnn3Cc3ccccc3)cc2s1	4.5µM*	?	?
O=C(NNC(=O)c1ccc(NC(=O)c2ccccc2)cc1)c1ccccc1	6%	nt	nt
CC1(C)Oc2ccc(NC(=O)c3ccco3)cc2O1	-12%	-1	?
CN(Cc1nc(-c2ccccn2)no1)S(=O)(=O)c1ccc(Br)cc1	?	21	22µM*
Cc1ccc(C)c(NC(=O)CN(C)C(=O)[C@@H](NC(=O)c2ccc(C(C)(C)C)cc2)C(C)C)c1	-6%	-98*	-6%
CC(C)Nc1nc(SC(C)C(=O)Nc2ccccc2)nc(N(C)C)n1 (centres undefined)	-2%	nt	nt
COc1ccc(N(C)C(=S)Nc2ccc3nc(C)c(C)nc3c2)cc1	10µM*	15	-10%
SMILES	ALDH1A1 block	PNC inhibitor	HPGD inh
CCC(C)NC(=O)CSc1nc2c(sc3ccccc32)c(=O)n1CCCN1CCOCC1 (centres undefined)	-9%	-26	?
Cc1[nH]c2ccccc2c1C1C(c2ccccc2)=NN=C(C(C)C)N1O (centres undefined)	-11%	-103*	-17%
CCC(C(=O)OCn1nnc2ccccc2c1=O)c1ccccc1 (centres undefined)	5%	nt	nt
CCOc1cc(C2/C(=C(/O)c3ccc(OC(C)C)cc3)C(=O)C(=O)N2CCCOC)ccc1O (centres undefined)	?	-20	?
C=C(C)C(=O)c1cccs1	-2%	nt	-7%
COc1ccc(N2CCN(S(=O)(=O)c3ccc4c(c3)CCCC4)CC2)c([N+](=O)[O-])c1	-7%	12	-13%
COc1ccc(Cn2c(-c3ccc(C)cc3)nc3c(c(=O)c4ccccc4n3C)c2=O)cc1	?	34	-12%
CC(C)c1ccc(NC(=S)NN(c2ccccc2)c2ccccc2)cc1	14µM*	-85*	22µM*
O=C(CCCN1C(=O)c2ccccc2C1=O)Nc1ccc2c(c1)OCCO2	-9%	nt	nt
O=C(NNS(=O)(=O)c1ccc([N+](=O)[O-])cc1)c1cnn(-c2ccccc2)c1-n1cccc1	?	-100*	-3%
NC(=O)Cc1c[nH]c2cccc(O)c12	6%	?	-10%
Cc1ccc(C)c(C(C)NC(=O)C2C3CCC(O3)C2C(=O)O)c1 (centres undefined)	7%	15	-1%
Cc1ccc(C)c(NC(=S)NNC(=O)c2csc(C(C)C)c2)c1	13µM*	-119*	-10%
O=C(NCC(=O)N(Cc1ccc(F)cc1)C(C(=O)NC1CCCC1)c1ccco1)c1ccco1 (centres undefined)	-11%	25	-1%

Bioassay records (PubChem BioAssay)
